This is an account of results in PubChem BioAssay (EPA / NIEHS).

Calls of active or inactive are those of the source. The calls were made as follows: active = hit-call score of the fitted dose curve at least 0.9, where 1 is the maximum; inactive = score below 0.9.

Conditions in all cases: mRNA level, 48 h; actives raise or lower the signal
Read-out in assay [1]: Cytochrome P450 (CYP24A1), CYP24A1 (gene 1591)
In words: LTEA_HepaRG_CYP24A1: Life Technologies and Expression Analysis (LTEA) Assay for Cytochrome P450 (CYP24A1) using HepaRG (AID 2283478). Put shortly:
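HepaRG, 48 h chemical exposure, 8-pt half-log CRC from 100 uM, 0.5% DMSO vehicle, duplicates. Endpoint: CYP24A1 mRNA by Fluidigm TaqMan qRT-PCR, normalized ACTB/GAPDH/POLR2A; gain/loss fit vs DMSO.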

Read-out in assay [2]: Cytochrome P450 (CYP1A2), CYP1A2 (gene 1544)
In words: LTEA_HepaRG_CYP1A2: Life Technologies and Expression Analysis (LTEA) Assay for Cytochrome P450 (CYP1A2) using HepaRG (AID 2283479). Put shortly: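 CYP1A2 transcript induction or loss, quantified by Fluidigm qRT-PCR against three housekeeping genes, was fitted bidirectionally against 0.5% DMSO controls. Human HepaRG cells received eight half-log concentrations from 100 uM over 48 h.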

Read-out in assay [3]: cysteine-aspartic acid protease (CASP8), CASP8 (gene 841)
In words: LTEA_HepaRG_CASP8: Life Technologies and Expression Analysis (LTEA) Assay for cysteine-aspartic acid protease (CASP8) using HepaRG (AID 2283480). Put shortly:
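HepaRG, 48 h exposure, duplicate wells; 8 conc, half-log from 100 uM, 0.5% DMSO. Serum-free induction medium. CASP8 mRNA by TaqMan qRT-PCR, norm. ACTB/GAPDH/POLR2A; gain/loss fitted vs DMSO.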

Read-out in assay [4]: Cytochrome P450 (CYP2B6), CYP2B6 (gene 1555)
Put plainly: LTEA_HepaRG_CYP2B6: Life Technologies and Expression Analysis (LTEA) Assay for Cytochrome P450 (CYP2B6) using HepaRG (AID 2283481). Put shortly:
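HepaRG cells plated 48 h, switched to serum-free induction medium, then dosed 48 h (8 points, half-log from 100 uM, 0.5% DMSO). RNA isolated; CYP2B6 expression measured by qRT-PCR; gain or loss fitted relative to DMSO.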

Read-out in assay [5]: Cytochrome P450 2C19 (Homo sapiens) (UniProt P33261)
Put plainly: LTEA_HepaRG_CYP2C19: Life Technologies and Expression Analysis (LTEA) Assay for CYP2C19 using HepaRG (AID 2283482). In short, it runs like this: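 Transcript levels of CYP2C19 were quantified by qRT-PCR after HepaRG cells were treated for 48 hours with test chemicals up to 100 uM (eight half-log concentrations, 0.5% DMSO vehicle). Gain or loss of signal was fitted relative to DMSO.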

Read-out in a further assay: CYP2C8 (gene 1558)
Put plainly: LTEA_HepaRG_CYP2C8: Life Technologies and Expression Analysis (LTEA) Assay for CYP2C8 using HepaRG (AID 2283483). Put shortly: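 CYP2C8 mRNA induction or loss, by qRT-PCR normalized to ACTB/GAPDH/POLR2A, is read in HepaRG cells after 48 h treatment. Concentrations run from 100 uM down in half-log dilutions, with 0.5% DMSO as vehicle and baseline.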

Read-out in a further assay: CYP2C9 (gene 1559)
Put plainly: LTEA_HepaRG_CYP2C9: Life Technologies and Expression Analysis (LTEA) Assay for CYP2C9 using HepaRG (AID 2283484). In short, it runs like this:
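Cells plated 48 h, switched to serum-free induction medium, then treated in duplicate for 48 h at eight concentrations (max 100 uM, 0.5% DMSO). RNA then analysed by qRT-PCR for CYP2C9; curves fitted in both directions relative to DMSO.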

Read-out in another assay: CYP2E1 (gene 1571)
Put plainly: LTEA_HepaRG_CYP2E1: Life Technologies and Expression Analysis (LTEA) Assay for CYP2E1 using HepaRG (AID 2283485). In short, it runs like this: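 HepaRG cells, plated 48 h, then exposed 48 h in serum-free induction medium to eight half-log concentrations from 100 uM in 0.5% DMSO, duplicate. CYP2E1 mRNA by qRT-PCR, normalized to ACTB/GAPDH/POLR2A; bidirectional fit versus DMSO.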

Read-out in the next assay: CYP4A11 (gene 1579)
In words: LTEA_HepaRG_CYP4A11: Life Technologies and Expression Analysis (LTEA) Assay for CYP4A11 using HepaRG (AID 2283486). In short, it runs like this:
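HepaRG, 48 h chem exposure, 8 conc (100 uM top, half-log), 0.5% DMSO vehicle; qRT-PCR readout, housekeeping-gene normalized; bidirectional curve fit vs DMSO baseline.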

Read-out in assay [6]: Cytochrome P450 3A4 (Homo sapiens) (UniProt P08684)
In words: LTEA_HepaRG_CYP3A4: Life Technologies and Expression Analysis (LTEA) Assay for CYP3A4 using HepaRG (AID 2283487). Put shortly:
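In a human hepatic line (HepaRG), duplicate wells were treated 48 h with up to 100 uM chemical in half-log dilutions. Endpoint: CYP3A4 mRNA induction or loss relative to 0.5% DMSO vehicle, by qRT-PCR.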

Read-out in assay [7]: DNA damage-inducible transcript 3 (DDIT3), DDIT3 (gene 1649)
Put plainly: LTEA_HepaRG_DDIT3: Life Technologies and Expression Analysis (LTEA) Assay for DNA damage-inducible transcript 3 (DDIT3) using HepaRG (AID 2283488). In short, it runs like this: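 HepaRG cells, 48 h after plating, exposed 48 h in serum-free induction medium to 8 half-log concentrations up to 100 uM in 0.5% DMSO, in duplicate. DDIT3 mRNA measured by TaqMan qRT-PCR, normalized to ACTB, GAPDH and POLR2A. Fitted bidirectionally against DMSO.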

Read-out in assay [8]: Pro-epidermal growth factor (Homo sapiens) (UniProt P01133)
In words: LTEA_HepaRG_EGF: Life Technologies and Expression Analysis (LTEA) Assay for Epidermal growth factor (EGF) using HepaRG (AID 2283489). In short, it runs like this:
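HepaRG, 48 h dosing, 100 uM top, half-log x8, 0.5% DMSO. Readout: TaqMan qRT-PCR (Fluidigm array), housekeeping-normalized. Gain or loss of signal fit vs DMSO.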

Read-out in assay [9]: Early growth response protein 1 (EGR1) transcription factor, EGR1 (gene 1958)
Put plainly: LTEA_HepaRG_EGR1: Life Technologies and Expression Analysis (LTEA) Assay for Early growth response protein 1 (EGR1) transcription factor using HepaRG (AID 2283490). In short, it runs like this: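 Read-out is EGR1 mRNA level by qRT-PCR, normalized to three housekeeping genes and analysed for gain or loss of signal against 0.5% DMSO. Source cells: human HepaRG, treated 48 h at up to 100 uM in half-log dilutions.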

Read-out in assay [10]: Ezrin (EZR), EZR (gene 7430)
In words: LTEA_HepaRG_EZR: Life Technologies and Expression Analysis (LTEA) Assay for Ezrin (EZR) using HepaRG (AID 2283491). In short, it runs like this:
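Gain or loss of EZR mRNA is scored relative to 0.5% DMSO in human HepaRG cultures treated 48 h with test chemicals in duplicate, eight half-log concentrations from 100 uM.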

Read-out in assay [11]: Cytochrome P450 3A7 (Homo sapiens) (UniProt P24462)
Put plainly: LTEA_HepaRG_CYP3A7: Life Technologies and Expression Analysis (LTEA) Assay for CYP3A7 using HepaRG (AID 2283492). In short, it runs like this: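 Human HepaRG liver cells, 48 h post-plating, switched to serum-free induction medium and exposed in duplicate for 48 h. Dosing: 100 uM top, half-log dilutions, 8 points, 0.5% DMSO vehicle. Read-out: CYP3A7 mRNA, gain or loss fitted against DMSO baseline.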

Read-out in a further assay: CYP3A5 (gene 1577)
In words: LTEA_HepaRG_CYP3A5: Life Technologies and Expression Analysis (LTEA) Assay for CYP3A5 using HepaRG (AID 2283493). Put shortly: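 HepaRG cells, plated 48 h then in serum-free induction medium, dosed in duplicate for 48 h with eight half-log concentrations up to 100 uM in 0.5% DMSO. Gene mRNA by Fluidigm TaqMan qRT-PCR, normalized to ACTB, GAPDH, POLR2A.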

Read-out in assay [12]: Fatty Acid-Binding Protein 1 (FABP1), FABP1 (gene 2168)
In words: LTEA_HepaRG_FABP1: Life Technologies and Expression Analysis (LTEA) Assay for Fatty Acid-Binding Protein 1 (FABP1) using HepaRG (AID 2283494). Put shortly:
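HepaRG, 48 h post-plating switched to serum-free induction medium, then dosed 48 h (duplicate, 8 pts, ≤100 uM, 0.5% DMSO). RNA → Fluidigm TaqMan qRT-PCR, FABP1 normed to ACTB/GAPDH/POLR2A. Bidirectional curve fit vs DMSO.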

Read-out in assay [13]: Cytochrome P450 4A22 (Homo sapiens) (UniProt Q5TCH4)
Put plainly: LTEA_HepaRG_CYP4A22: Life Technologies and Expression Analysis (LTEA) Assay for Cytochrome P450 4A22 (CYP4A22) using HepaRG (AID 2283495). In short, it runs like this:
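Readout is CYP4A22 transcript induction or loss, quantified by qRT-PCR and normalized to ACTB, GAPDH and POLR2A. Human HepaRG cells receive test chemicals for 48 h at eight half-log concentrations from 100 uM in 0.5% DMSO.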

Read-out in assay [14]: Cytochrome P450 7A1 (Homo sapiens) (UniProt P22680)
Put plainly: LTEA_HepaRG_CYP7A1: Life Technologies and Expression Analysis (LTEA) Assay for Cytochrome P450 7A1 (CYP7A1) using HepaRG (AID 2283496). In short, it runs like this:
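HepaRG cells plated 48 h, then switched to serum-free induction medium and exposed in duplicate for 48 h to 8-point half-log series from 100 uM in 0.5% DMSO. CYP7A1 mRNA by qRT-PCR (TaqMan), normalized to ACTB/GAPDH/POLR2A; bidirectional fit versus DMSO.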

Read-out in assay [15]: Glutathione S-Transferase (GSTA2), GSTA2 (gene 2939)
In words: LTEA_HepaRG_GSTA2: Life Technologies and Expression Analysis (LTEA) Assay for Glutathione S-Transferase (GSTA2) using HepaRG (AID 2283497). In short, it runs like this: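 HepaRG, 48 h dosing, 8-pt half-log CRC from 100 uM, 0.5% DMSO vehicle, n=2; RNA → Fluidigm TaqMan qRT-PCR; GSTA2 vs ACTB/GAPDH/POLR2A; gain/loss fit vs DMSO.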

Sequence of Cytochrome P450 3A7 (Homo sapiens) (P24462 whole entry, looked up): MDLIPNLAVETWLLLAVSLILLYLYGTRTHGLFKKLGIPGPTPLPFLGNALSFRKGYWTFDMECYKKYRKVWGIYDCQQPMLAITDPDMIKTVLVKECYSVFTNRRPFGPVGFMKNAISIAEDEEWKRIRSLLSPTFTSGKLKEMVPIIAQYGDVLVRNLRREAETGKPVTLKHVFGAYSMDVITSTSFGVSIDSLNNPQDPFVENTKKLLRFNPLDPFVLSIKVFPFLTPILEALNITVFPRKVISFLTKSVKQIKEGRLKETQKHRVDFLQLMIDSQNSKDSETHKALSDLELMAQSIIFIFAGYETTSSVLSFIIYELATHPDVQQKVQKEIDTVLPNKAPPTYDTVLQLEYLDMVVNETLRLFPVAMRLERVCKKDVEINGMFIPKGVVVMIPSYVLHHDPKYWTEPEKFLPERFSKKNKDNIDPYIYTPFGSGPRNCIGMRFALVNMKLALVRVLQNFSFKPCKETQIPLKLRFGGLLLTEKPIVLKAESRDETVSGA
Sequence of Cytochrome P450 2C19 (Homo sapiens) (P33261 whole entry, looked up): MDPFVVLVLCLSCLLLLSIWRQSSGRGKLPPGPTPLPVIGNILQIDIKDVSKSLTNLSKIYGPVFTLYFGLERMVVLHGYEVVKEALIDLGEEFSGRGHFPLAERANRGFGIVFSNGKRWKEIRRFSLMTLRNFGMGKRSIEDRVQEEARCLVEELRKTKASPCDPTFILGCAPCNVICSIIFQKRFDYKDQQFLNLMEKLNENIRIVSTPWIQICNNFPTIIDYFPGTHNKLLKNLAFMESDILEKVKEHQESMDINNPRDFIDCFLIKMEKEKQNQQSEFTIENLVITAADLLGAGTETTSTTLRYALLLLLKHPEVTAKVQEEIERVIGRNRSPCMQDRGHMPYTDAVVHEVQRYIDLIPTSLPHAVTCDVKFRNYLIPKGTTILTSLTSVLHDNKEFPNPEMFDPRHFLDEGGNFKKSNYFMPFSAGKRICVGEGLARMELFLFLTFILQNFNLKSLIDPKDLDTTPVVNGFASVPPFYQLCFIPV
Sequence of Cytochrome P450 3A4 (Homo sapiens) (P08684 whole entry, looked up): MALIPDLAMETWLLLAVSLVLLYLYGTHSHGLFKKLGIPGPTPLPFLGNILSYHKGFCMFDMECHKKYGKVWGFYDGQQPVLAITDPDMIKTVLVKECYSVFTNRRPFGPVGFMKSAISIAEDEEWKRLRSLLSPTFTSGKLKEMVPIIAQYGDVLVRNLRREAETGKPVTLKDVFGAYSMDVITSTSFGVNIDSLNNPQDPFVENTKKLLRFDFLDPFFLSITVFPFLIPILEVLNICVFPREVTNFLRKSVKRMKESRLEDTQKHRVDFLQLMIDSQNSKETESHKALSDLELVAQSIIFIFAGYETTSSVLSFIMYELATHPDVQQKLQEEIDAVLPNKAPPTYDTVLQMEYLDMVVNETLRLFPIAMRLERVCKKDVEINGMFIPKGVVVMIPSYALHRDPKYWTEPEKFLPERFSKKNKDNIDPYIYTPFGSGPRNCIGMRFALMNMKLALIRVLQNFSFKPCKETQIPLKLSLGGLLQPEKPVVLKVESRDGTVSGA

Take `OCc1ccccc1`: the call (in assay [1]; in assay [2]; in assay [3]; in assay [4]; in [5]; in the assay with CYP2C8 (gene 1558)) was inactive. Besides, the outcome (in the assay with CYP2C9 (gene 1559); with CYP2E1 (gene 1571); in the assay with CYP4A11 (gene 1579); in assay [6]; in assay [7]; in [8]) was inactive. The call (in assay [9]; in assay [10]; in [11]; with CYP3A5 (gene 1577); in assay [12]; in assay [13]) was inactive. Moreover, the molecule was classed as inactive in assay [14] and in [15].

One may read the AC50 as the concentration at which the activity in the assay is half-maximal. Regarding `CCc1cccc(CC)c1N`, the molecule was classed as inactive (in assay [1]; in [3]; in [5]; with CYP2C8 (gene 1558); with CYP2C9 (gene 1559); with CYP2E1 (gene 1571)). Also, the outcome (with CYP4A11 (gene 1579); in [7]; in assay [8]; in assay [9]; in assay [10]; in assay [11]) was inactive. The molecule was classed as inactive (with CYP3A5 (gene 1577); in [12]; in assay [13]; in [14]; in assay [15]). Moreover, the concentration at half-maximal activity (AC50) was 50 µM (active) in [2] and 6.35 µM (active) in [4].

Consider `c1ccc2cc3ccccc3cc2c1`, for which the outcome (in [1]; in assay [3]; in [5]; in the assay with CYP2C8 (gene 1558); with CYP2C9 (gene 1559); in the assay with CYP4A11 (gene 1579)) was inactive. Besides, the molecule was classed as inactive (in assay [7]; in [8]; in assay [9]; in assay [10]; with CYP3A5 (gene 1577); in assay [12]). Further, the molecule was classed as inactive in assay [14] and in [15]. The AC50 is 18.7 µM (active) in assay [2], 13.2 µM (active) in assay [4], 50 µM (active) with CYP2E1 (gene 1571) and 13.2 µM (active) in assay [11].

With `O=c1[nH]cnc2c1ncn2[C@H]1CC[C@@H](CO)O1`, the call (in assay [1]; in assay [2]; in assay [3]; in [4]; in assay [5]; with CYP2C8 (gene 1558)) was inactive. For the same molecule, the outcome (with CYP2C9 (gene 1559); with CYP2E1 (gene 1571); in the assay with CYP4A11 (gene 1579); in assay [7]; in [8]; in assay [9]) was inactive. For the same molecule, the result (in assay [10]; in assay [11]; in the assay with CYP3A5 (gene 1577); in assay [12]; in assay [14]; in assay [15]) was inactive.

As for `CCCCCCCC/C=C\CCCCCCCC(=O)OC[C@@H](O)[C@H]1OC[C@H](O)[C@H]1O`, the call (in assay [1]; in assay [2]; in [3]; in assay [4]; in assay [5]; with CYP2C8 (gene 1558)) was inactive. In addition, the call (in the assay with CYP2C9 (gene 1559); with CYP2E1 (gene 1571); with CYP4A11 (gene 1579); in assay [6]; in assay [8]; in assay [9]) was inactive. For the same molecule, the molecule was classed as inactive (in [10]; in assay [11]; with CYP3A5 (gene 1577); in assay [12]; in [13]; in [14]). In addition, the outcome in assay [15] was inactive.

For `CC(C)CCCCCCOC(=O)C1CCCCC1C(=O)OCCCCCCC(C)C` (stereo not drawn), the outcome (in assay [1]; in assay [4]; in [5]; with CYP2C8 (gene 1558); in the assay with CYP2C9 (gene 1559); with CYP2E1 (gene 1571)) was inactive. The molecule was called inactive (in the assay with CYP4A11 (gene 1579); in [7]; in [8]; in [9]; in assay [10]; in assay [11]). The molecule was classed as inactive (in the assay with CYP3A5 (gene 1577); in [12]; in assay [13]; in assay [14]; in assay [15]). Also, the values for the AC50 in [2] and in assay [3] were 50 µM (active) and 0.00316 µM (active), respectively.
